According to PubChem BioAssay (NCI):
This is part of a sample that, as a whole, favours compounds with a hit. Of some 83,000 tested, about 20% had one in any assay.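 Negative percent growth values reflect cell death: -40 means 40% of the cells present at the start died, and -100 means all died.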 A number with no mark means an inactive call. Activity calls are given as the source filed them. Rule for the calls: active = growth percent below 10; inactive = the rest.

Legend:
Assay in all cases: NCI-60 one-dose screen, 48 h (100 = growth as untreated, 0 = no growth, -100 = all killed)
Settings in all cases: 10 µM unless noted
SK-MEL-2 melanoma = test system: SK-MEL-2 melanoma
EKVX NSCLC = test system: EKVX NSCLC
SN12C renal = test system: SN12C renal
UO-31 renal = test system: UO-31 renal
TK-10 renal = test system: TK-10 renal
ACHN renal = test system: ACHN renal
CAKI-1 renal = test system: CAKI-1 renal
A498 renal = test system: A498 renal
CCRF-CEM leukemia = test system: CCRF-CEM leukemia
MOLT-4 leukemia = test system: MOLT-4 leukemia

SMILES | growth (SK-MEL-2 melanoma) | growth (EKVX NSCLC) | growth (SN12C renal) | growth (UO-31 renal) | growth (TK-10 renal) | growth (ACHN renal) | growth (CAKI-1 renal) | growth (A498 renal) | growth (CCRF-CEM leukemia) | growth (MOLT-4 leukemia)
CCc1cc(OC(=O)N2CCC(N3CCCCC3)CC2)ccc1Nc1cc(-c2ccc(-n3cccn3)cc2)[nH]n1 | 95.9% | 97% | 77.7% | 46% | 95.7% | 42.9% | 48.4% | 71.3% | 7.95% (active) | 18.9%
O=C1c2ccccc2C23C(=C(c4cncnc4)c4ccccc42)CCCN13 (stereo not given) | 106% | 100% | 96.4% | 85.6% | 97% | 99.2% | 78.5% | 96.4% | 102% | 107%
Fc1ccc(-c2cn3c(-c4c[nH]c5ccc(Br)cc45)csc3n2)cc1 | 90.5% | 64.9% | 52.4% | 47.8% | 80.3% | 49% | 38.3% | 91.3% | 70.3% | 63.9%
O=C(/C=C/c1ccc(Cl)c(Cl)c1)Nc1ncc(Cc2ccc(Cl)c(Cl)c2)s1 | 79.2% | 69.8% | 83.7% | 63.5% | 95.8% | 42.6% | 53.9% | 99.8% | 71.3% | 54.8%
CC1(C)CC[C@]23CC[C@]4(C)[C@H](CC[C@@H]5[C@@]6(C)CC[C@H](N)C(C)(C)[C@@H]6CC[C@]54C)[C@H]2[C@H]1OC3 | 108% | 63.1% | 79.1% | 82.7% | 135% | 36.5% | 1.94% (active) | 108% | -5.4% (active) | -13.3% (active)
O=C(/C=C/c1cccc(F)c1)c1cccc(OCCCOc2cccc(C(=O)/C=C/c3cccc(F)c3)c2)c1 | 97.3% | 47.2% | 82% | 37.6% | 114% | 89.4% | 90.4% | 90.8% | 36.8% | 56.3%
COc1cccc(N2CCN(C3=C(Cl)C(=O)c4ncccc4C3=O)CC2)c1 | 98.4% | 102% | 95.8% | 38% | 126% | -23.8% (active) | 57.8% | 104% | 10% (active) | 18.2%
CCOC(=O)c1ccc(NC2=CC(=O)C(C)=C(C)C2=O)cc1 | 96.1% | 94.6% | 93.8% | 73.9% | 137% | 89.9% | 69.3% | 84.3% | 54.4% | 41.3%
C=C(C=O)[C@@H]1CC[C@]2(C(=O)O)CC[C@]3(C)C(CC[C@@H]4[C@@](C)(CCC#N)[C@H](C(=C)C=O)CC[C@]43C)[C@@H]12 (stereo not given in full) | 61.1% | 100% | 66.4% | 32.8% | 128% | 51.8% | 17.8% | 96.9% | 2.89% (active) | 5.55% (active)
C#C[C@]1(O)CC[C@H]2[C@@H]3CC=C4c5sc(N(C)c6ccccc6)nc5CC[C@]4(C)[C@H]3CC[C@@]21C | 85.8% | 103% | 91.2% | 106% | 137% | 92.1% | 92.3% | 88.4% | 44.3% | 31.3%
CC(O)c1cccc(/C(N)=N/C(N)=N/c2nc3ccccc3s2)c1 (stereo not given) | 107% | 91.9% | 86.9% | 89.2% | 133% | 86.6% | 101% | 90.7% | 84% | 83.9%
COc1ccc(-c2nc(C#N)c(N3CCC(S(=O)(=O)N4CCOCC4)CC3)o2)cc1 | 102% | 105% | 99.5% | 89.1% | 131% | 97.8% | 92.9% | 100% | 101% | 98.3%
CN(C)CCCOc1ccc(C(=C(c2ccccc2)C2CCCC2)c2ccc(OCCCN(C)C)cc2)cc1 | -94.3% (active) | -82.2% (active) | -82.2% (active) | -96.8% (active) | -93% (active) | -94.5% (active) | -79.3% (active) | -82.4% (active) | -35.2% (active) | -58% (active)
CC(=O)OC[C@@]12Oc3c(cccc3-c3ccc(O)c4c3O[C@]3(COC(C)=O)C(=C4O)C(=O)C[C@H](C)[C@@H]3OC(C)=O)C(O)=C1C(=O)C[C@H](C)[C@@H]2OC(C)=O | -20.4% (active) | 16.4% | 7.7% (active) | 9.35% (active) | 9.84% (active) | 7.48% (active) | 0.254% (active) | 1.51% (active) | 14.3% | 4.81% (active)
CCCNNC(=O)c1ccc(-c2ccc(NC(=O)CCCCCCC(=O)N[C@H](C(=O)N3C[C@H](O)C[C@H]3C(=O)N[C@@H](C)c3ccc(-c4scnc4C)cc3)C(C)(C)C)cc2)cc1 | 7.01% (active) | 79.4% | 47.8% | 83.6% | 2.19% (active) | 78.2% | 61.8% | -14.4% (active) | 23.2% | 21.1%
CCOC(=O)c1ccccc1NC1=C(Cl)C(=O)c2nc(C)ccc2C1=O | 112% | 95.1% | 88.2% | 91.9% | 147% | 101% | 98.6% | 87.4% | 84.3% | 84.8%
CC(=O)N1N=C(c2cc3ccccc3oc2=O)CC1c1cn(-c2ccccc2)nc1-c1ccc(C)cc1 (stereo not given) | 108% | 98.3% | 98.8% | 83.2% | 105% | 97.8% | 92% | 101% | 102% | 108%
COc1ccc(/C(=N\NC(N)=S)c2ccc(Cl)cc2)cc1OC | -23.8% (active) | 50.8% | 29% | 34.5% | 83.3% | 42.3% | 31.2% | -4.86% (active) | 25.6% | 29.5%
CC(Nc1ncnc2ccc(-c3cnc(N)nc3)cc12)c1ccccc1 (stereo not given) | 60.8% | 13.5% | 22.1% | 9.12% (active) | -8.21% (active) | 16.9% | 16.7% | 11.5% | 36.4% | 30.3%
COc1ccc2c(c1)C=CC1(O2)Oc2ccc(OC)cc2C=C1C (stereo not given) | 47.3% | 47.3% | 51.9% | 44.9% | 98% | 38% | 30.3% | 7.58% (active) | 7.74% (active) | 9.45% (active)
O=C(CCCCCCNC(=O)C(O)(O)C(F)(F)F)Nc1ccc(Cl)cc1 | -13.7% (active) | 39.2% | 29.8% | 8.11% (active) | 3.6% (active) | 0.488% (active) | 3.96% (active) | 9% (active) | 22.4% | 15.8%
NS(=O)(=O)c1ccc(CCn2c(-c3ccc(C(=O)O)cc3)nc(-c3ccccc3)c2-c2ccccc2)cc1 | 104% | 100% | 101% | 90.8% | 102% | 103% | 88.7% | 102% | 104% | 108%
Cc1ccc(C(=O)Nc2ccc(CNCCN3CCOCC3)c(C(F)(F)F)c2)cc1C#Cc1cnc2cccnn12 | -7.32% (active) | 41.2% | 26.5% | 19% | 51.4% | 22.8% | 17.2% | -1.13% (active) | 10.1% | 4.38% (active)
COc1cc2oc(-c3cccc(NC(=O)c4cccc([N+](=O)[O-])c4)c3)cc(=O)c2c(OC)c1OC | 91.5% | 63.9% | 40.2% | 37.8% | 92.7% | 30.3% | 49.7% | 72.9% | 59.7% | 54%
C#Cc1nc(/C=C/C(=O)NO)cs1 | 81.5% | 85.2% | 91.6% | -94% (active) | 43% | -81.9% (active) | -94.9% (active) | 17.9% | -45.7% (active) | -45.3% (active)
Cc1csc(/N=C(N)/N=C(\N)c2cccnc2)n1 | 68.2% | 82.8% | 80.1% | 77.7% | 116% | 78.4% | 60.1% | 59.6% | 79.2% | 83%
